One experiment relates to HCC1937. The experiment is described as follows: relative cell viability, compound + erastin, vs DMSO (fraction of DMSO control); higher = less growth inhibition. As to conditions: 72 h.
Another experiment concerns MDA-MB-231. Described as above. To be noted: 72 h.

The structures appear in SMILES notation. Where a name gives a salt, the structure may show the parent alone.
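Note: viability read by CCK-8 kit in 96-well plates, part of a combination screen pairing lipid-metabolism-targeting compounds with erastin.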

Take `CC(=O)c1c(C)cc2cccc(O)c2c1O` [Nepodin] + CCOc1ccccc1-n1c(C(C)N2CCN(C(=O)COc3ccc(Cl)cc3)CC2)nc2ccccc2c1=O [erastin]: the relative cell viability was 0.7 in the experiment with HCC1937 and 0.766 in the experiment on MDA-MB-231.
Turning to `CC(C)Cc1ccc([C@H](C)C(=O)O)cc1` [Dexibuprofen] + CCOc1ccccc1-n1c(C(C)N2CCN(C(=O)COc3ccc(Cl)cc3)CC2)nc2ccccc2c1=O [erastin], the relative cell viability with HCC1937 came out at 0.901; in the experiment on MDA-MB-231, 0.642.
In the same order, the values of `O=C(O)CCn1c2c(c3ccccc31)C[C@H](NS(=O)(=O)c1ccc(F)cc1)CC2` [Ramatroban] + CCOc1ccccc1-n1c(C(C)N2CCN(C(=O)COc3ccc(Cl)cc3)CC2)nc2ccccc2c1=O [erastin] are 0.494 and 0.806.
Consider `CCCc1cc(-c2nc(-c3ccc(NS(C)(=O)=O)cc3)cs2)ccn1` + CCOc1ccccc1-n1c(C(C)N2CCN(C(=O)COc3ccc(Cl)cc3)CC2)nc2ccccc2c1=O [erastin], for which the relative cell viability with HCC1937 amounted to 0.394; with MDA-MB-231, 0.651.
Regarding `CC(C)c1onc(-c2c(Cl)cccc2Cl)c1COc1ccc(/C=C/c2cccc(C(=O)O)c2)c(Cl)c1` + CCOc1ccccc1-n1c(C(C)N2CCN(C(=O)COc3ccc(Cl)cc3)CC2)nc2ccccc2c1=O [erastin], the relative cell viability in the experiment with HCC1937 was found to be 0.722; in the experiment on MDA-MB-231, 0.762.
With `O=C(NNc1ccccc1)c1ccncc1` [PluriSln 1] + CCOc1ccccc1-n1c(C(C)N2CCN(C(=O)COc3ccc(Cl)cc3)CC2)nc2ccccc2c1=O [erastin], the relative cell viability in the experiment with HCC1937 was 0.518; with MDA-MB-231 it was 0.696.
In the same order, the values of `CC(C)[C@H]1CC[C@H](C(=O)N[C@H](Cc2ccccc2)C(=O)O)CC1` [Nateglinide] + CCOc1ccccc1-n1c(C(C)N2CCN(C(=O)COc3ccc(Cl)cc3)CC2)nc2ccccc2c1=O [erastin] are 0.666 and 0.734.
The matching figures for `Cc1ccc(/C=C2\SC(=S)N(CCCCCC(=O)Nc3ccc(C(=O)O)c(O)c3)C2=O)cc1` + CCOc1ccccc1-n1c(C(C)N2CCN(C(=O)COc3ccc(Cl)cc3)CC2)nc2ccccc2c1=O [erastin]: 0.715 and 0.638.
The matching figures for `COC(=O)CN(c1ccc(CN(c2ccc(OCc3ccc(C)cc3)c(C(=O)OC)c2)S(=O)(=O)Cc2ccccc2)cc1)S(C)(=O)=O` + CCOc1ccccc1-n1c(C(C)N2CCN(C(=O)COc3ccc(Cl)cc3)CC2)nc2ccccc2c1=O [erastin]: 0.624 and 0.643.
For the molecule `Cc1nc2c([nH]1)c(=O)n(C)c(=O)n2Cc1ccco1` [Furafylline] + CCOc1ccccc1-n1c(C(C)N2CCN(C(=O)COc3ccc(Cl)cc3)CC2)nc2ccccc2c1=O [erastin], the relative cell viability in the experiment on HCC1937 was 0.672; with MDA-MB-231, 0.767.
In the same order, the values of `O=C(O)CC[C@H](O)C(=O)O` [L-2-Hydroxyglutaric acid disodium] + CCOc1ccccc1-n1c(C(C)N2CCN(C(=O)COc3ccc(Cl)cc3)CC2)nc2ccccc2c1=O [erastin] are 0.747 and 0.701.
In the same order, the values of `O=C(O)c1cccnc1Nc1cccc(C(F)(F)F)c1` [Niflumic acid] + CCOc1ccccc1-n1c(C(C)N2CCN(C(=O)COc3ccc(Cl)cc3)CC2)nc2ccccc2c1=O [erastin] are 0.771 and 0.599.
Consider `Cc1cc(SCc2sc(-c3ccc(C(F)(F)F)cc3)nc2C)ccc1OCC(=O)O` + CCOc1ccccc1-n1c(C(C)N2CCN(C(=O)COc3ccc(Cl)cc3)CC2)nc2ccccc2c1=O [erastin], for which the relative cell viability in the experiment with HCC1937 stood at 0.529; in the experiment on MDA-MB-231, 0.558.
In the same order, the values of `CC(C)C1=CC2=CC[C@@H]3[C@](C)(CCC[C@@]3(C)C(=O)O)[C@H]2CC1` [Abietic Acid] + CCOc1ccccc1-n1c(C(C)N2CCN(C(=O)COc3ccc(Cl)cc3)CC2)nc2ccccc2c1=O [erastin] are 0.673 and 1.04.
Take `CC(C)(O)c1ccccc1CC[C@@H](SCC1(CC(=O)O)CC1)c1cccc(/C=C/c2ccc3ccc(Cl)cc3n2)c1` [Montelukast] + CCOc1ccccc1-n1c(C(C)N2CCN(C(=O)COc3ccc(Cl)cc3)CC2)nc2ccccc2c1=O [erastin]: the relative cell viability is 0.561 with HCC1937 and 0.829 in the experiment with MDA-MB-231.
Turning to `Cn1nc(C(=O)N(Cc2ccccc2)Cc2ccc(C(=O)O)cc2)c2c1-c1cc(Cl)ccc1OC2` [Nidufexor] + CCOc1ccccc1-n1c(C(C)N2CCN(C(=O)COc3ccc(Cl)cc3)CC2)nc2ccccc2c1=O [erastin], the relative cell viability was found to be 0.638 with HCC1937 and 0.771 in the experiment on MDA-MB-231.
In the same order, the values of `CCC(=O)Nc1cccc(Oc2nc(Nc3ccc(N4CCN(C)CC4)cc3OC)ncc2Cl)c1` + CCOc1ccccc1-n1c(C(C)N2CCN(C(=O)COc3ccc(Cl)cc3)CC2)nc2ccccc2c1=O [erastin] are 0.255 and 0.795.
For the molecule `Cc1nc2ccc(C(=O)N3CCC4(CC3)CC(=O)c3c(cnn3C(C)C)C4)cc2[nH]1` + CCOc1ccccc1-n1c(C(C)N2CCN(C(=O)COc3ccc(Cl)cc3)CC2)nc2ccccc2c1=O [erastin], the relative cell viability in the experiment on HCC1937 is 0.619; in the experiment on MDA-MB-231, 0.733.
Turning to `CC(C)c1nc(N(C)S(C)(=O)=O)nc(-c2ccc(F)cc2)c1/C=C/[C@@H](O)C[C@@H](O)CC(=O)O` [Rosuvastatin] + CCOc1ccccc1-n1c(C(C)N2CCN(C(=O)COc3ccc(Cl)cc3)CC2)nc2ccccc2c1=O [erastin], the figures for the relative cell viability with HCC1937 and with MDA-MB-231 were 0.656 and 0.781, respectively.
The matching figures for `NC(=O)c1ncn([C@@H]2O[C@H](CO)[C@@H](O)[C@H]2O)c1N` [AICAR (Acadesine)] + CCOc1ccccc1-n1c(C(C)N2CCN(C(=O)COc3ccc(Cl)cc3)CC2)nc2ccccc2c1=O [erastin]: 0.85 and 0.973.
For the molecule `Cc1c(C(=O)NN2CCCCC2)nn(-c2ccc(Cl)cc2Cl)c1-c1ccc(Cl)cc1` [Rimonabant] + CCOc1ccccc1-n1c(C(C)N2CCN(C(=O)COc3ccc(Cl)cc3)CC2)nc2ccccc2c1=O [erastin], the values for the relative cell viability in the experiment with HCC1937 and with MDA-MB-231 were 0.581 and 0.273, respectively.
The matching figures for `CCc1c(C(=O)C(N)=O)c2c(OCC(=O)O)cccc2n1Cc1ccccc1` [Varespladib] + CCOc1ccccc1-n1c(C(C)N2CCN(C(=O)COc3ccc(Cl)cc3)CC2)nc2ccccc2c1=O [erastin]: 0.547 and 0.652.
As to `CN(CCOc1ccc(CC2SC(=O)NC2=O)cc1)c1ccccn1` (configuration not stated) [Rosiglitazone HCl] + CCOc1ccccc1-n1c(C(C)N2CCN(C(=O)COc3ccc(Cl)cc3)CC2)nc2ccccc2c1=O [erastin], the values for the relative cell viability in the experiment on HCC1937 and with MDA-MB-231 were 0.619 and 0.774, respectively.
The matching figures for `CC(C)(Oc1ccc(Cl)cc1)C(=O)O` [Clofibric acid] + CCOc1ccccc1-n1c(C(C)N2CCN(C(=O)COc3ccc(Cl)cc3)CC2)nc2ccccc2c1=O [erastin]: 0.923 and 0.592.
In the same order, the values of `c1cc(-c2cnn3cc(-c4ccc(OCCN5CCCCC5)cc4)cnc23)ccn1` [Dorsomorphin] + CCOc1ccccc1-n1c(C(C)N2CCN(C(=O)COc3ccc(Cl)cc3)CC2)nc2ccccc2c1=O [erastin] are 0.137 and 0.405.
Consider `O=C(O)c1cccc(N=Nc2c(O)[nH]c3ccc(S(=O)(=O)NCc4ccc(F)cc4)cc23)c1` + CCOc1ccccc1-n1c(C(C)N2CCN(C(=O)COc3ccc(Cl)cc3)CC2)nc2ccccc2c1=O [erastin], for which the figures for the relative cell viability in the experiment with HCC1937 and with MDA-MB-231 were 0.544 and 0.636, respectively.
The matching figures for `COc1ccc(-c2c[nH]c3nccc(-c4ccsc4)c23)c(OC)c1` + CCOc1ccccc1-n1c(C(C)N2CCN(C(=O)COc3ccc(Cl)cc3)CC2)nc2ccccc2c1=O [erastin]: 0.675 and 0.834.
In the same order, the values of `COc1cc(N2CCN(C)CC2)ccc1Nc1ncc2c(n1)N(C1CCC1)C(=O)N(c1c(C)cccc1C)C2` + CCOc1ccccc1-n1c(C(C)N2CCN(C(=O)COc3ccc(Cl)cc3)CC2)nc2ccccc2c1=O [erastin] are 0.56 and 0.586.
In the case of `CCN(CC)C(=O)N1CCN(C)CC1` [Diethylcarbamazine citrate] + CCOc1ccccc1-n1c(C(C)N2CCN(C(=O)COc3ccc(Cl)cc3)CC2)nc2ccccc2c1=O [erastin], the relative cell viability in the experiment with HCC1937 worked out at 0.729; in the experiment with MDA-MB-231 it was 0.907.
The matching figures for `COC(=O)N(CC(=O)O)Cc1cccc(OCc2nc(-c3ccc(Cl)cc3)oc2C)c1` + CCOc1ccccc1-n1c(C(C)N2CCN(C(=O)COc3ccc(Cl)cc3)CC2)nc2ccccc2c1=O [erastin]: 0.734 and 0.627.
In the same order, the values of `C[N+](C)(C)CC(O)CC(=O)[O-]` (stereo not drawn) [L(-)-Carnitine] + CCOc1ccccc1-n1c(C(C)N2CCN(C(=O)COc3ccc(Cl)cc3)CC2)nc2ccccc2c1=O [erastin] are 0.781 and 0.91.
The matching figures for `CC1(C)C[C@H]2C3=CC[C@@H]4[C@@]5(C)CC[C@H](O)[C@@](C)(CO)[C@@H]5CC[C@@]4(C)[C@]3(C)C[C@H](O)[C@@]2(CO)[C@@H](O)[C@@H]1O` [Gymnemagenin] + CCOc1ccccc1-n1c(C(C)N2CCN(C(=O)COc3ccc(Cl)cc3)CC2)nc2ccccc2c1=O [erastin]: 0.918 and 0.785.
For the molecule `CN(C)C(=N)NC(=N)N` [Metformin] + CCOc1ccccc1-n1c(C(C)N2CCN(C(=O)COc3ccc(Cl)cc3)CC2)nc2ccccc2c1=O [erastin], the relative cell viability stood at 0.63 with HCC1937 and 0.546 in the experiment with MDA-MB-231.
The matching figures for `CN1CCN(c2ccc(/C=C(\C#N)c3ccccc3Br)cc2)CC1` [DG172 (dihydrochloride)] + CCOc1ccccc1-n1c(C(C)N2CCN(C(=O)COc3ccc(Cl)cc3)CC2)nc2ccccc2c1=O [erastin]: 0.672 and 0.608.
In the same order, the values of `C[C@]12CC[C@@H](O)C[C@@H]1CC[C@@H]1[C@@H]2CC[C@]2(C)C(=O)CC[C@@H]12` [Androsterone] + CCOc1ccccc1-n1c(C(C)N2CCN(C(=O)COc3ccc(Cl)cc3)CC2)nc2ccccc2c1=O [erastin] are 0.763 and 0.564.
As to `O=C(c1c2ccccc2cc2ccccc12)N1CCC(N2CCC[C@@H](C(=O)N3CCOCC3)C2)CC1` + CCOc1ccccc1-n1c(C(C)N2CCN(C(=O)COc3ccc(Cl)cc3)CC2)nc2ccccc2c1=O [erastin], the results for the relative cell viability with HCC1937 and in the experiment with MDA-MB-231 were 0.514 and 0.483, respectively.

These data come from the supplement of paper PMC9492666.
